Screening results from PubChem BioAssay.
Rows were chosen to be rich in hits. Some 2.8% of all compounds tested hit in one or more screens of this group.
Six1-Eya2 blk – qHTS Assay for Inhibitors of the Six1/Eya2 Interaction; activity change, % (test concentration not listed); 0.56% of 360,000 active; AlphaScreen GST-Six1/His-Eya2 binding, biochemical; stronger effect = lower value; in the data active means activity change below about -65%; inconclusive means mostly about -30% to -63%; further: on the % scale 0 is the no-effect control and ±100 the full control effect
Target sequence (O00167 whole entry, looked up): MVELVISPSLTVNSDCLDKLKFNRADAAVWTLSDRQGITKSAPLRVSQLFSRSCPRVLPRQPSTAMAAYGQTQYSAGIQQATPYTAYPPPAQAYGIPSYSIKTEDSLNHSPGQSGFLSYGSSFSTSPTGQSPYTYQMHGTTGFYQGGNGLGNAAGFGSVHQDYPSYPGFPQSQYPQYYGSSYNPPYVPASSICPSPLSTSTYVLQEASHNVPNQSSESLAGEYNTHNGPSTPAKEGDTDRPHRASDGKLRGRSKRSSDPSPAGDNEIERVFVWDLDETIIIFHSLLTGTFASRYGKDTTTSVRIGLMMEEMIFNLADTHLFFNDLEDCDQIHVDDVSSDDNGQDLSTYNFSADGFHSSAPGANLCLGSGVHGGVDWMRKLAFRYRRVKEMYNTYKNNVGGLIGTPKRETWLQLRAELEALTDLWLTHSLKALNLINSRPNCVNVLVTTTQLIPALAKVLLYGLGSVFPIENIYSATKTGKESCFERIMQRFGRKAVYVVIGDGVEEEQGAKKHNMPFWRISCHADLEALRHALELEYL
Target sequence (Q15475 whole entry, looked up): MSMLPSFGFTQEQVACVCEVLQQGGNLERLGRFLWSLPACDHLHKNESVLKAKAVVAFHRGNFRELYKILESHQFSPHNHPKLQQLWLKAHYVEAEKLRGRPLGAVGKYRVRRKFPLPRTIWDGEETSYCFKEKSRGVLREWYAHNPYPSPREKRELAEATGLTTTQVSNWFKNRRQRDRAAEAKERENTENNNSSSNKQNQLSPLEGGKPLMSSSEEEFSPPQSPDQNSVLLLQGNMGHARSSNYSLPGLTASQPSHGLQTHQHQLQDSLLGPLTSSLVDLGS
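Six1/Eya2 binding was read as AlphaScreen signal after compounds were pinned into GST-Six1 plus His-tagged Eya2 (5X stock 250/500 nM) in pH 8.0 Tris/NaCl/TCEP buffer, beads added, then incubated 1 h, 37 C, dark.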
CtBP-E1A inh – qHTS Assay for Inhibitors of the CtBP/E1A Interaction. CtBP / adenovirus E1A interaction (AlphaScreen). AlphaScreen GST-E1A/His-CtBP binding, 1536-well; stronger effect = lower value. activity change, % (concentration not given with the values). 0.49% of 340,000 active. AID 651724, 2012; in the data active means activity change below about -65%; inconclusive means mostly about -30% to -63%; further: on the % scale 0 is the no-effect control and ±100 the full control effect
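In 5 uL wells, 23 nL compound meets equimolar GST-E1A and His-CtBP (5X stock 125 nM each) for 2 h, 37 °C. Beads (5X, 50 ug/mL) then 1 h, 37 °C, dark.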
ATXN viability – Viability Counterscreen for Primary qHTS for Inhibitors of ATXN expression; S2 cells (HEK-293 line with an ATXN2-luciferase reporter) viability, CellTiter-Fluor protease fluorescence, 24 h; Potency, µM (titrated, usually from 56.7 µM), most hits filed as cytotoxic; 0.49% of 400,000 active; AID 651635, 2014; further: potency means the concentration at half of the fitted maximal effect; nearly all actives have a fitted effect of over 40% in size
HepG2 viability – qHTS for Inhibitors of TGF-b: Cytotox Counterscreen | HepG2 CAGA-GFP viability, ATP luminescence, 18 h | Potency, µM (series often up to 46.1 µM), for the others: at the top dose activity change, negative = cytotoxicity, most hits filed as cytotoxic | 0.76% of 410,000 active; further: potency means the concentration at half of the fitted maximal effect
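CellTiter-Glo luminescence gave cytotoxicity after 18 hours at 37 degrees C. The cells were HepG2 CAGA-GFP in 1% FBS DMEM, stimulated with 500 pg/mL TGF-beta after compound addition. %Activity was normalised to no-cell wells (complete cell-killing) and DMSO (no toxicity), and curves were fitted and classified.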
TGFb SMAD3 inh – qHTS for Inhibitors of TGF-b. HepG2 CAGA-GFP TGF-b/SMAD3 reporter, GFP fluorescence, 18 h; TGF-beta stimulated, 500 pg/mL final. Potency, µM (top dose mostly 46.1 µM), for the others: top-dose activity, negative = inhibition, usual class: inhibitors. 1.2% of 410,000 active. AID 588855, 2011; further: potency means the concentration at half of the fitted maximal effect; on the % scale 0 is the no-effect control and ±100 the full control effect; nearly all actives have a fitted effect of over 65% in size
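TGF-beta reporter screen: HEPG2 CAGA-GFP, 1% FBS, 500 pg/mL TGF-beta final, 18 h; per-cell GFP summed per well; curves fitted and categorized by class.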
ATXN2 expr inh – Primary qHTS for Inhibitors of ATXN expression; HEK-293 ATXN2-luciferase reporter, luminescence, 24 h; Potency, µM (top dose mostly 57 µM), for the others: top-dose activity change, negative = inhibition, most hits filed as inhibitors; 0.72% of 360,000 active; AID 1745845, 2022; further: potency means the concentration at half of the fitted maximal effect; on the % scale 0 is the no-effect control and ±100 the full control effect; nearly all actives have a fitted effect of over 55% in size
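qHTS (up to 57 uM final) was run with 24 h compound exposure of reporter cells at 37 °C. Each well was multiplexed: SteadyGlo luminescence measured ATXN2-luciferase expression after a fluorogenic Gly-Phe-AFC viability readout (25 uM final).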
* marks the source's active call; other numbers are inactive results; i = inactive; ? = inconclusive; / = no result given; ! = not active in a repeat. Unless noted, the call rests on the fitted dose curve; in most records, active means well fitted curve in the direction sought with a large enough effect; inconclusive means small, poorly fitted or top-dose-only effect, or another doubt; inactive means no such curve, though single readings can be large; an effect the other way counts as inactive or inconclusive.

SMILES	Six1-Eya2 blk	CtBP-E1A inh	ATXN viability	HepG2 viability	TGFb SMAD3 inh	ATXN2 expr inh
O=C(CN1C(=O)COc2ccccc21)N1CCCC1	-4.5	9.7	i	-1.0%	1.6%	6.5%
CCCNC(=O)c1ccc2c(c1)N=C(CCC)c1ccccc1S2	/	/	?	-27.7%	8.91µM*	-37.0%
N#Cc1cccc2c1-c1ccccc1/C2=N/NC(N)=S	?	-24.1	?	7.08µM*	5.01µM*	-37.5%
Cc1ccc(Cc2nc(-c3ccccn3)no2)cc1	-1.8	-0.3	i	-1.2%	-5.7%	26.4%
O=C1C(Cl)=C(NCCN2CCOCC2)C(=O)c2ccccc21	-20.5	-28.3	?	17.8µM*	?	-35.8%
COc1ccccc1CNC(=O)Nc1nc(C(N)Cc2ccc(Cl)cc2)cs1 (stereo not drawn)	0.0	-5.5	31.6µM*	-97.4%	?	?
Cc1ccc2nc(Cl)c3cc(C(=O)NCCCN(C)Cc4ccccc4)sc3c2c1	/	/	/	12.6µM*	?	/
Cc1c(C(=O)NCCC2CCCN2C)cnn1-c1nccc(-c2ccccc2F)n1 (stereo not drawn)	/	/	i	/	/	/
CCN(CC)c1ccc2c(c1)oc(=O)c1c(Cl)cc(=O)oc12	-7.9	6.0	?	14.1µM*	?	?
C/C(CC(=O)Nc1ccc(Cl)c(C(F)(F)F)c1)=N\NC(=O)c1cccc(O)c1	0.7	-1.8	i	-2.5%	-4.9%	0.5%
O=C(NC(c1ccc(F)cc1)c1ccc2ccccc2n1)C1CCN(Cc2ccc3ccccc3n2)CC1 (stereo not drawn)	0.0	?	?	-47.0%	12.6µM*	-23.2%
N/C(=N\OC(=O)c1ccc2ccccc2c1)c1ccccn1	-7.5	0.1	i	-41.0%	-9.3%	11.2µM*
CS(=O)(=O)c1ccc(C(=O)OCC(=O)N2CCOCC2)cc1[N+](=O)[O-]	/	/	?	8.91µM*	7.08µM*	?
O=C(O)c1ccc(/C=C(\c2nc3ccccc3[nH]2)c2nc3ccccc3s2)cc1	-4.5	-2.2	i	-2.0%	?	-24.8%
COc1cccc(CNC(=O)C(=O)NCC(c2cccs2)S(=O)(=O)c2cccs2)c1 (stereo not drawn)	/	/	?	-32.4%	?	-18.2%
O=C(CN1CC(=O)Oc2ccccc21)OCC(=O)c1ccc(F)cc1	-75.2*	?	?	-4.6%	?	?
Cc1ccc(-c2nc3cc(C)c(Br)c(C)n3c2Cc2ccccc2)cc1	-0.3	-6.3	i	-19.9%	-0.7%	91.4%
O=C(Nc1ccccc1)c1nc2ccccc2s1	13.6	25.8	i	-29.9%	-17.8%	20.2%
Nc1ccc([N+](=O)[O-])c(C(F)(F)F)c1	/	/	i	/	/	6.2%
CN(C)C1CCC(CC2CCc3ccccc32)CC1 (stereo not drawn)	/	/	/	12.2%	-19.7%	/
COc1ccc(-c2nc(CN3CCC(C(=O)NCCCN4CCN(c5ccccc5F)CC4)CC3)c(C)o2)cc1OC	/	/	/	-80.8%	?	/
CN(CCCNC(=O)c1cc2c(Cl)nc3ccccc3c2s1)Cc1ccccc1	-22.6	-29.5	?	15.8µM*!	?	?
NS(=O)(=O)c1ccc(N=Nc2ccc(O)c3ncccc23)cc1	-96.9*	/	10µM*	6.31µM*	8.91µM*	/
Fc1cccc(/C=C2\CCCC3=C2NC(=S)NC3c2cccc(F)c2)c1 (stereo not drawn)	-9.1	/	i	-12.4%	8.91µM*	/
